Inconclusive results are not listed. Entries that show only a call come without a potency. Active and inactive are the calls of the source. Calls follow the shape of the dose curve; as a rule, active = well fitted curve in the direction sought with a large enough effect; inconclusive = small, poorly fitted or top-dose-only effect, or another doubt; inactive = no such curve, though single readings can be large; an effect the other way counts as inactive or inconclusive.
Each molecule was assayed against Rap guanine nucleotide exchange factor 3 (Homo sapiens) (UniProt O95398) (assay: Confirmatory qHTS for antagonist of cAMP-regulated guanine nucleotide exchange factor 3 (EPAC1) (AID 1645880; also: nearly all actives have a fitted effect of over 55% in size; also: potency is read from the fitted curve at half-maximal effect)). Conditions: EPAC1 Rap1B-BODIPY-GDP exchange, fluorescence; series mostly up to 115 µM.
Sequence of Rap guanine nucleotide exchange factor 3 (Homo sapiens) (O95398 whole entry, looked up): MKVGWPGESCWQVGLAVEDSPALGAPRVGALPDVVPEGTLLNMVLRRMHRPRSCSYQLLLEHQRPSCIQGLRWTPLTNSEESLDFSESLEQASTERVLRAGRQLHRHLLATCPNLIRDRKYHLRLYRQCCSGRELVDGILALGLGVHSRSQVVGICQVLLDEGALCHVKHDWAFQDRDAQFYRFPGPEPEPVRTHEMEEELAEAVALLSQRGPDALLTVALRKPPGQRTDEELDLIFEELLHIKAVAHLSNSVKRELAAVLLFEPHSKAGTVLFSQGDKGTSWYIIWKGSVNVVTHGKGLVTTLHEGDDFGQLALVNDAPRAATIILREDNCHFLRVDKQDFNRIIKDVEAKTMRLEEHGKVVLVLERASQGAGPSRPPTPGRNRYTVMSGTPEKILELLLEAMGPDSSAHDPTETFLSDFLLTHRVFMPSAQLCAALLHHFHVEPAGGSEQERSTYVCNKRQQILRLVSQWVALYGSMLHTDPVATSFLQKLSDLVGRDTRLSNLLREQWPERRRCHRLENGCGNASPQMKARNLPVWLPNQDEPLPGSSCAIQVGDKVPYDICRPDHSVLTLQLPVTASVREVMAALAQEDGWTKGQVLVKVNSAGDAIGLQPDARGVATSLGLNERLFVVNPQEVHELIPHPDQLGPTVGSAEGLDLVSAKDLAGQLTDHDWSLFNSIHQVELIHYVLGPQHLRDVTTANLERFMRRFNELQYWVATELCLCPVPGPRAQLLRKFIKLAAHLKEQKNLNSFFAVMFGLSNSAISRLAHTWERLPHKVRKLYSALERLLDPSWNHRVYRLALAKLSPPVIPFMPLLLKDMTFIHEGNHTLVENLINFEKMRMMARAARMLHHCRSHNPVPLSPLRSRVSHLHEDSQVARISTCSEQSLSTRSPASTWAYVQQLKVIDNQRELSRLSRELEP
Outline: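 Nucleotide exchange uses 100 nM EPAC1, 250 nM RAP1B-BODIPY-GDP and 50 uM GDP, with compounds in a concentration-titration series. After 5 min at room temperature, fluorescence (480 nm ex/540 nm em) is read every 5 min for 30 min. Data are normalized to control ATA and DMSO.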
`COc1ccc(NC(=O)Cn2c(SCc3cc(C)ccc3C)nc3ccncc32)c(OC)c1OC` was tested, and the Potency was “inactive”.
With `CCC(C(=O)Nc1cc(OC)ccc1OC)n1nc(-c2ccccc2)c2c(c1=O)CCCC2` (stereo not drawn) the Potency was “inactive”.
In the case of `COc1ccc(C(C[N+](=O)[O-])c2c(C)cc3ccccn23)c(OC)c1` (stereo not drawn), the Potency is reported as “inactive”.
With `COCC(=O)Oc1c(Sc2ccc(C)cc2)c(C)nn1C(C)(C)C` the Potency was “inactive”.
In the case of `COc1ccc(C(=O)NC2CCCc3ccccc32)c(OC)c1OC` (stereo not drawn), the Potency is reported as “inactive”.
For `CN(CC(=O)O)c1ccc(/C=C/c2ccnc3ccccc23)cc1`, the Potency was “inactive”.
`CCOC(=O)c1c(C)[nH]c(CCC(=O)NCc2cccc(OC)c2)c1C` was tested, and the Potency was “inactive”.
With `O=C(COC(=O)/C=C/c1cccc(C(F)(F)F)c1)NC(=O)NC1CCCC1` the Potency was “inactive”.
With `COc1ccc(OC)c2c(/C=C/c3c(C)[nH]c4ccccc34)ccnc12` the Potency was “inactive”.
With `CCCCN(Cc1ccc(C(=O)N[C@H](C(=O)O)C(C)C)cc1)C(=O)C(c1ccccc1)c1ccccc1` the Potency was “inactive”.
For `CN(C)c1ccc(/C=C/C=C/c2ccnc3ccccc23)cc1`, the Potency was “inactive”.
For `COc1ccc(-c2[nH]c(-c3ccc(SC)cc3)nc2SCC(=O)Nc2nccs2)cc1`, the Potency was 84.9 µM (active).
`O=C(Nc1ccccn1)c1cccc(S(=O)(=O)N2CCc3ccccc3C2)c1` was tested, and the Potency was “inactive”.
`COc1cc(/C=N/NC(=O)c2ccccc2)ccc1O` was tested, and the Potency was “inactive”.
In the case of `C1=Cc2ccccc2/C1=C\c1ccc2c(c1)OCO2`, the Potency is reported as “inactive”.
`COc1ccccc1CNC(=O)CSc1ccc(-c2cccs2)nn1` was tested, and the Potency was “inactive”.
In the case of `COc1ccc(-c2nc3cc(C)ccc3cc2CN(C(=O)c2cccs2)C2CC2)cc1OC`, the Potency is reported as “inactive”.
For `COc1ccccc1NC(=O)Nc1nc(CC(=O)Nc2ccc(N(C)C)cc2)cs1`, the Potency was “inactive”.
In the case of `Cc1ccc2nc(N3C(=O)C(O)=C(C(=O)c4ccc(C)o4)C3c3cccc(O)c3)sc2c1` (stereo not drawn), the Potency is reported as 37.9 µM (active).
For `Cc1nc(C)n(CC(=O)NCC2Cc3cc(-c4cccc(OC(F)(F)F)c4)ccc3O2)n1` (stereo not drawn), the Potency was “inactive”.
`Cc1ccc(C2CC(=O)Oc3cc(C)cc(C)c32)cc1` (stereo not drawn) was tested, and the Potency was “inactive”.
For `CCCCN(C(=O)CSc1n[nH]c(-c2ccc(C)cc2)n1)c1c(N)n(CCCC)c(=O)[nH]c1=O`, the Potency was “inactive”.
`O=C1C[C@H]2C=CCc3cccc(c32)CN1Cc1ccc(Cl)cc1` was tested, and the Potency was “inactive”.
`NC(=O)C1CCN(C(=O)Nc2csc3ccccc23)CC1` was tested, and the Potency was “inactive”.
For `O=C(C[n+]1cccc2cc(Cl)ccc21)c1ccc(Br)cc1`, the Potency was “inactive”.
With `CCN(CCn1cccn1)Cc1c(C(=O)N2CCCCCCC2)nc2ccc(Cl)cn12` the Potency was “inactive”.
For `CSCCC(NC(=O)c1ccc(Cl)cc1)C(=O)OCC(=O)N1CCCC1=O` (stereo not drawn), the Potency was “inactive”.
In the case of `COc1ccccc1N1CCN(c2ccc3c(c2)S(=O)(=O)c2cccc(C(=O)NCC4CC4)c2C3=O)CC1`, the Potency is reported as “inactive”.
With `CC/C(=C/c1ccccc1OC)c1cc(-c2ccccc2)cc2oc3ccccc3c12` the Potency was “inactive”.
For `Cc1cccc(Nc2c([N+](=O)[O-])c(=O)oc3ccccc23)c1`, the Potency was “inactive”.
In the case of `Cc1ccc(S(=O)(=O)N2[C@@H](CO)CO[C@H]2CC(=O)c2ccc(F)cc2)cc1`, the Potency is reported as “inactive”.
In the case of `CC(C)CC1C(=O)N(Cc2cn(CCC3OCCCO3)nn2)CCS(=O)(=O)N1Cc1ccc(-c2ccc(F)cc2)cc1` (stereo not drawn), the Potency is reported as “inactive”.
For `COC(=O)C(Cc1ccc(O)cc1)NC(=O)CCc1nc2ccccc2s1` (stereo not drawn), the Potency was “inactive”.
With `O=C(CCCC(=O)Nc1cccnc1)Nc1cccnc1` the Potency was “inactive”.
`CCOC(=O)[C@H](CCc1ccccc1)N[C@@H](C)C(=O)N1[C@@H](C(=O)O)C[C@@H]2CCC[C@@H]21` was tested, and the Potency was “inactive”.
In the case of `Cc1nc2ccccc2c(=O)n1/N=C/c1ccccc1O`, the Potency is reported as 35.5 µM (active).
In the case of `CC[C@H]1c2[nH]c3ccc(C(C)C)cc3c2[C@@H]2CCN3C(=O)CCC[C@H]1[C@H]23`, the Potency is reported as “inactive”.
For `CCCCCCc1ccc(N2C[C@H](Cc3ccccc3)[C@@H](CC(=O)Nc3ccccc3)C2=O)cc1`, the Potency was “inactive”.
For `CC(C(=O)Nc1ccccc1C(F)(F)F)n1nc(-c2ccccc2)c2c(c1=O)CCCC2` (stereo not drawn), the Potency was “inactive”.

Each molecule was assayed against Rap guanine nucleotide exchange factor 3 (Homo sapiens) (UniProt O95398) (assay: Confirmatory qHTS for agonist of cAMP-regulated guanine nucleotide exchange factor 3 (EPAC1) (AID 1645881;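 also: EPAC1 catalysed release of BODIPY-GDP from Rap1B seen as fluorescence loss; nearly all actives have a fitted effect of over 75% in size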)). Conditions: EPAC1 Rap1B BODIPY-GDP exchange fluorescence; series mostly up to 154 µM.
`COc1ccc(NC(=O)Cn2c(SCc3cc(C)ccc3C)nc3ccncc32)c(OC)c1OC` was tested, and the Potency was “inactive”.
With `CCC(C(=O)Nc1cc(OC)ccc1OC)n1nc(-c2ccccc2)c2c(c1=O)CCCC2` (stereo not drawn) the Potency was “inactive”.
With `COc1ccc(C(C[N+](=O)[O-])c2c(C)cc3ccccn23)c(OC)c1` (stereo not drawn) the Potency was “inactive”.
For `COCC(=O)Oc1c(Sc2ccc(C)cc2)c(C)nn1C(C)(C)C`, the Potency was “inactive”.
For `COc1ccc(C(=O)NC2CCCc3ccccc32)c(OC)c1OC` (stereo not drawn), the Potency was “inactive”.
`CN(CC(=O)O)c1ccc(/C=C/c2ccnc3ccccc23)cc1` was tested, and the Potency was “inactive”.
With `CCOC(=O)c1c(C)[nH]c(CCC(=O)NCc2cccc(OC)c2)c1C` the Potency was “inactive”.
For `O=C(COC(=O)/C=C/c1cccc(C(F)(F)F)c1)NC(=O)NC1CCCC1`, the Potency was “inactive”.
For `COc1ccc(OC)c2c(/C=C/c3c(C)[nH]c4ccccc34)ccnc12`, the Potency was “inactive”.
In the case of `CCCCN(Cc1ccc(C(=O)N[C@H](C(=O)O)C(C)C)cc1)C(=O)C(c1ccccc1)c1ccccc1`, the Potency is reported as “inactive”.
In the case of `CN(C)c1ccc(/C=C/C=C/c2ccnc3ccccc23)cc1`, the Potency is reported as “inactive”.
`COc1ccc(-c2[nH]c(-c3ccc(SC)cc3)nc2SCC(=O)Nc2nccs2)cc1` was tested, and the Potency was “inactive”.
`O=C(Nc1ccccn1)c1cccc(S(=O)(=O)N2CCc3ccccc3C2)c1` was tested, and the Potency was “inactive”.
`COc1cc(/C=N/NC(=O)c2ccccc2)ccc1O` was tested, and the Potency was “inactive”.
In the case of `C1=Cc2ccccc2/C1=C\c1ccc2c(c1)OCO2`, the Potency is reported as “inactive”.
In the case of `COc1ccccc1CNC(=O)CSc1ccc(-c2cccs2)nn1`, the Potency is reported as “inactive”.
For `COc1ccc(-c2nc3cc(C)ccc3cc2CN(C(=O)c2cccs2)C2CC2)cc1OC`, the Potency was “inactive”.
With `COc1ccccc1NC(=O)Nc1nc(CC(=O)Nc2ccc(N(C)C)cc2)cs1` the Potency was “inactive”.
With `Cc1ccc2nc(N3C(=O)C(O)=C(C(=O)c4ccc(C)o4)C3c3cccc(O)c3)sc2c1` (stereo not drawn) the Potency was “inactive”.
`Cc1nc(C)n(CC(=O)NCC2Cc3cc(-c4cccc(OC(F)(F)F)c4)ccc3O2)n1` (stereo not drawn) was tested, and the Potency was “inactive”.
In the case of `Cc1ccc(C2CC(=O)Oc3cc(C)cc(C)c32)cc1` (stereo not drawn), the Potency is reported as “inactive”.
In the case of `CCCCN(C(=O)CSc1n[nH]c(-c2ccc(C)cc2)n1)c1c(N)n(CCCC)c(=O)[nH]c1=O`, the Potency is reported as “inactive”.
With `O=C1C[C@H]2C=CCc3cccc(c32)CN1Cc1ccc(Cl)cc1` the Potency was “inactive”.
`NC(=O)C1CCN(C(=O)Nc2csc3ccccc23)CC1` was tested, and the Potency was “inactive”.
`O=C(C[n+]1cccc2cc(Cl)ccc21)c1ccc(Br)cc1` was tested, and the Potency was “inactive”.
In the case of `CCN(CCn1cccn1)Cc1c(C(=O)N2CCCCCCC2)nc2ccc(Cl)cn12`, the Potency is reported as “inactive”.
With `CSCCC(NC(=O)c1ccc(Cl)cc1)C(=O)OCC(=O)N1CCCC1=O` (stereo not drawn) the Potency was “inactive”.
With `COc1ccccc1N1CCN(c2ccc3c(c2)S(=O)(=O)c2cccc(C(=O)NCC4CC4)c2C3=O)CC1` the Potency was “inactive”.
With `CC/C(=C/c1ccccc1OC)c1cc(-c2ccccc2)cc2oc3ccccc3c12` the Potency was “inactive”.
With `Cc1cccc(Nc2c([N+](=O)[O-])c(=O)oc3ccccc23)c1` the Potency was “inactive”.
In the case of `Cc1ccc(S(=O)(=O)N2[C@@H](CO)CO[C@H]2CC(=O)c2ccc(F)cc2)cc1`, the Potency is reported as “inactive”.
`CC(C)CC1C(=O)N(Cc2cn(CCC3OCCCO3)nn2)CCS(=O)(=O)N1Cc1ccc(-c2ccc(F)cc2)cc1` (stereo not drawn) was tested, and the Potency was “inactive”.
For `COC(=O)C(Cc1ccc(O)cc1)NC(=O)CCc1nc2ccccc2s1` (stereo not drawn), the Potency was “inactive”.
For `O=C(CCCC(=O)Nc1cccnc1)Nc1cccnc1`, the Potency was “inactive”.
For `CCOC(=O)[C@H](CCc1ccccc1)N[C@@H](C)C(=O)N1[C@@H](C(=O)O)C[C@@H]2CCC[C@@H]21`, the Potency was “inactive”.
For `Cc1nc2ccccc2c(=O)n1/N=C/c1ccccc1O`, the Potency was “inactive”.
With `CC[C@H]1c2[nH]c3ccc(C(C)C)cc3c2[C@@H]2CCN3C(=O)CCC[C@H]1[C@H]23` the Potency was “inactive”.
`CCCCCCc1ccc(N2C[C@H](Cc3ccccc3)[C@@H](CC(=O)Nc3ccccc3)C2=O)cc1` was tested, and the Potency was “inactive”.
In the case of `CC(C(=O)Nc1ccccc1C(F)(F)F)n1nc(-c2ccccc2)c2c(c1=O)CCCC2` (stereo not drawn), the Potency is reported as “inactive”.

— PubChem BioAssay (NCATS)
